The values below come from paper PMC4336329 (PLoS ONE, 2015).

Hit rate of the full screen: of about 310,000 compounds, about 2,200 (0.71%) showed an effect of 50% or more. The effect is printed as a negative number. Many of the other results were omitted from the sample, so strong results are more common in it than they were.

This test deals with human ether-à-go-go-related gene (hERG) potassium channel (human, UniProt Q12809). Put plainly: primary screen, population patch clamp on CHO cells stably expressing hERG; higher = less effect of the substance.
human ether-à-go-go-related gene (hERG) potassium channel, sequence (Q12809 whole entry, looked up): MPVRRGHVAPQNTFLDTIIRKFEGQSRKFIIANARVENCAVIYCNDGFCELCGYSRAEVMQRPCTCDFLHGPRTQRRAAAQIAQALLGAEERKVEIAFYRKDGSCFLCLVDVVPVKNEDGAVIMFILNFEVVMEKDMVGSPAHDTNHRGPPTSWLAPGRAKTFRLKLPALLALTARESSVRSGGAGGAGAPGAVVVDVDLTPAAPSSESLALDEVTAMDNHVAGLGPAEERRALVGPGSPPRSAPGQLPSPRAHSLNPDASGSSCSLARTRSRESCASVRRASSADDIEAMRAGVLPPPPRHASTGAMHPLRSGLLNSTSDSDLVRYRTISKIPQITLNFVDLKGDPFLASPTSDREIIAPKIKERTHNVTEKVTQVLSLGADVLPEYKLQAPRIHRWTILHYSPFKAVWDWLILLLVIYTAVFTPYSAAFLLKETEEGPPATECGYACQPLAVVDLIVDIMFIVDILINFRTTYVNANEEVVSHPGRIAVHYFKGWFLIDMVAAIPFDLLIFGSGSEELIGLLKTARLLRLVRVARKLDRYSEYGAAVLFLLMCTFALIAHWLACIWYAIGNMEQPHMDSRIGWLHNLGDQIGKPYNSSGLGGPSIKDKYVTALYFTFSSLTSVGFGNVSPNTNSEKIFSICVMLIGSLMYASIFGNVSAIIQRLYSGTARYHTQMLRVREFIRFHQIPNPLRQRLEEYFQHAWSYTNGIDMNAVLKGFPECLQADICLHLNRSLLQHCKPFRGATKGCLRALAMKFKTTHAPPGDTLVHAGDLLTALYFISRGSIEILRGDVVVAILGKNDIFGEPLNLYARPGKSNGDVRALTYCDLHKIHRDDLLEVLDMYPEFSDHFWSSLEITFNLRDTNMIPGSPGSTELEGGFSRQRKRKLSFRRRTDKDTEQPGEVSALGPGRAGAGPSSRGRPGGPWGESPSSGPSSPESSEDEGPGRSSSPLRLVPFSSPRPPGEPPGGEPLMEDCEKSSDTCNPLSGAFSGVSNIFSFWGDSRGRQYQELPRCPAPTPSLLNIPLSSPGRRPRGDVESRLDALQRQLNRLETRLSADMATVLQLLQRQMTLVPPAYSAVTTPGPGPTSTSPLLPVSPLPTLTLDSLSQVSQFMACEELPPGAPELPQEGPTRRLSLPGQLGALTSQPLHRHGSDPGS
For `CCCCCn1c(SCC(=O)OCC)nc2cc(C(=O)NCc3ccco3)ccc2c1=O`, the “hERG current change (%, negative = inhibition) at 1uM” value is reported as 12.8%.

`Cc1ccc(-c2ccc(C(=O)NCCCNC(=O)c3cnccn3)o2)cc1Cl`: the “hERG current change (%, negative = inhibition) at 1uM” value stood at 18.8%.

With `Cc1cccc(NC(=O)CN2C(=O)/C(=C3\SC(=S)N(CC4CCCO4)C3=O)c3ccccc32)c1` (stereo not shown), the “hERG current change (%, negative = inhibition) at 1uM” value came to 17.1%.

Take `COc1ccc2c(c1)c(C(=O)O)c(C)n2CC(C)C`: the “hERG current change (%, negative = inhibition) at 1uM” value was found to be -2.31%.

Turning to `COc1ccccc1Nc1nc(N)nc(CN2CCN(Cc3ccc4c(c3)OCO4)CC2)n1`, the “hERG current change (%, negative = inhibition) at 1uM” value is on record as -79.8%.

`CCc1ccc2[nH]c(=O)c(CN(CCN3CCCC3)C(=O)NC3CCCCC3)cc2c1`: the “hERG current change (%, negative = inhibition) at 1uM” value worked out at -8.52%.

As to `CCOc1cc(C2C3=C(CC(C)(C)CC3=O)N(CCCOC)C3=C2C(=O)CC(C)(C)C3)ccc1O`, the “hERG current change (%, negative = inhibition) at 1uM” value came out at 14%.

For `O=C(NCCc1ccccn1)C1CC(=O)N(Cc2ccccc2Cl)C1` (stereo not shown), the “hERG current change (%, negative = inhibition) at 1uM” value is recorded as 4.09%.

Take `O=C(COC(=O)CCc1ccccc1)NCc1ccccc1`: the “hERG current change (%, negative = inhibition) at 1uM” value was found to be 12.3%.

Turning to `Cc1ccc(-c2nc3ccccc3c(=O)n2-c2ncccc2C)cc1`, the “hERG current change (%, negative = inhibition) at 1uM” value was found to be 0.712%.

Take `Cc1cccc(CN2CCN(CC(=O)NCCCN3CCN(c4ccc(F)cc4)CC3)C2=O)c1`: the “hERG current change (%, negative = inhibition) at 1uM” value is reported as -54.5%.

Take `COc1cc(C2NC(=O)C(C#N)=C(S)N2c2ccc(C)cc2)ccc1OC(C)C` (stereo not shown): the “hERG current change (%, negative = inhibition) at 1uM” value is given as 9.81%.

As for `CN1CCN(c2nc(Nc3ccc(O)cc3)nc3ccccc23)CC1.Cl`, the “hERG current change (%, negative = inhibition) at 1uM” value amounted to -1.34%.

`Cn1c(CCN2CCN(c3ccccn3)CC2)nc2cc(NC(=O)COc3ccccc3)ccc21`: the “hERG current change (%, negative = inhibition) at 1uM” value is reported as -67%.

On to `Cn1c(=O)c2c(ncn2CC(=O)N2CCN(c3ccc(F)cc3)CC2)n(C)c1=O`, for which the “hERG current change (%, negative = inhibition) at 1uM” value is -0.183%.

Regarding `O=C(Nc1ccccc1N1CCCC1)c1ccc([N+](=O)[O-])o1`, the “hERG current change (%, negative = inhibition) at 1uM” value amounted to 1.03%.

Take `COc1ccc(N2CCN(C(=O)c3ccc(C)cc3)CC2)c([N+](=O)[O-])c1`: the “hERG current change (%, negative = inhibition) at 1uM” value was found to be -29.7%.

As to `Cc1nonc1NC(=O)CSc1nnc(-c2ccoc2C)n1C`, the “hERG current change (%, negative = inhibition) at 1uM” value was 9.71%.

For `O=[N+]([O-])c1ccc(NC(=S)N2CCN(c3ccc(F)cc3)CC2)cc1`, the “hERG current change (%, negative = inhibition) at 1uM” value was 13%.

For the molecule `COc1ccc(C)cc1S(=O)(=O)N(CC(=O)N1CCCC1)c1ccccc1`, the “hERG current change (%, negative = inhibition) at 1uM” value amounted to 4.54%.

Turning to `Cc1ccc2nc3c(cc(C(=O)NCc4ccco4)c(=N)n3Cc3ccco3)c(=O)n2c1`, the “hERG current change (%, negative = inhibition) at 1uM” value was -86.5%.

Regarding `CCc1cc2c(NCCN3CCCCC3)ncnc2s1.Cl`, the “hERG current change (%, negative = inhibition) at 1uM” value is listed as -55.9%.

As for `O=C(N/C(=C\c1ccccc1Cl)C(=O)N1CCOCC1)c1ccc([N+](=O)[O-])cc1`, the “hERG current change (%, negative = inhibition) at 1uM” value turned out to be -31.6%.

For the molecule `CCCN1C2CCCC1CC(NC(=S)Nc1cc(C)cc(C)c1)C2` (stereo not shown), the “hERG current change (%, negative = inhibition) at 1uM” value is -81.4%.

With `COc1ccc(Cc2n[nH]c(=S)n2NC(=O)Nc2ccc(Cl)c(Cl)c2)cc1`, the “hERG current change (%, negative = inhibition) at 1uM” value is given as 10.2%.

`O=[N+]([O-])c1cc(C(F)(F)F)ccc1NC1CCN(Cc2ccccc2)CC1`: the “hERG current change (%, negative = inhibition) at 1uM” value came out at 3.28%.

Consider `O=C(CCSc1nc2ccccc2o1)N1CCOCC1`, for which the “hERG current change (%, negative = inhibition) at 1uM” value stood at 8.39%.

`Cc1ccc(NC(=O)c2c3c(nc4ccccc24)CCC3)cc1`: the “hERG current change (%, negative = inhibition) at 1uM” value was 7.04%.

Take `Cc1ccc(S(=O)(=O)N2CCN(C3CCN(Cc4ccccc4)CC3)CC2)cc1.O=C(O)C(=O)O`: the “hERG current change (%, negative = inhibition) at 1uM” value is -75.3%.

Turning to `COc1ccc2nc3ccccc3nc2c1NC(=O)c1ccccc1Cl`, the “hERG current change (%, negative = inhibition) at 1uM” value was -1.38%.

As for `N#C/C(=C\c1c(Cl)cccc1Cl)c1nc2ccccc2o1`, the “hERG current change (%, negative = inhibition) at 1uM” value is 2.68%.

Consider `COC(=O)CC1NCCc2cc(OC)c(OC)cc21` (stereo not shown), for which the “hERG current change (%, negative = inhibition) at 1uM” value is on record as 5.12%.

With `O=C(CSc1nnc(CNC(=O)c2ccccc2F)o1)Nc1cccc(C(F)(F)F)c1`, the “hERG current change (%, negative = inhibition) at 1uM” value came out at 16%.

As for `Cc1nn(-c2ccccn2)c2c1-c1nc(N3CCOCC3)ncc1CC2`, the “hERG current change (%, negative = inhibition) at 1uM” value stood at 8.1%.

Take `COCCn1c(=NC(=O)c2cccs2)sc2cc(NC(C)=O)ccc21`: the “hERG current change (%, negative = inhibition) at 1uM” value is given as 0.283%.

For `COCCCNCCCCOc1ccc(Br)cc1C.O=C(O)C(=O)O`, the “hERG current change (%, negative = inhibition) at 1uM” value is reported as -24%.

For the molecule `CCOC(=O)N1CCN(C(C)C(=O)c2c[nH]c3ccccc23)CC1` (stereo not shown), the “hERG current change (%, negative = inhibition) at 1uM” value was -0.111%.

For the molecule `Nc1nnc(SCc2nc3scc(-c4ccccc4)c3c(=O)[nH]2)s1`, the “hERG current change (%, negative = inhibition) at 1uM” value turned out to be 15.6%.

Regarding `CN(C)CCCN(C(=O)c1cccs1)c1nc(-c2ccccc2)cs1`, the “hERG current change (%, negative = inhibition) at 1uM” value is -50.7%.

As for `COc1ccccc1NC(=O)/C=C1\SCC(=O)N1C`, the “hERG current change (%, negative = inhibition) at 1uM” value is reported as 2.4%.

On to `CCOc1ccc(N(CC(=O)NC2CCCCC2)C(=O)CNC(=O)c2ccco2)cc1`, for which the “hERG current change (%, negative = inhibition) at 1uM” value is reported as -5.99%.

With `O=C(c1ccc(Cl)cc1)N1CCN(CCOc2ccccc2)CC1`, the “hERG current change (%, negative = inhibition) at 1uM” value came to -12.4%.

With `Cc1ccn2c(=O)nc(SCC(=O)NC3CCCCC3)nc2c1`, the “hERG current change (%, negative = inhibition) at 1uM” value is given as 2.62%.

Consider `COc1ccc(/C=C/c2cc(=O)c3cc(Cl)ccc3o2)cc1`, for which the “hERG current change (%, negative = inhibition) at 1uM” value is on record as 9.88%.

As for `Cc1ccc(N2CC(C(=O)N3CCc4ccccc4C3)CC2=O)cc1` (stereo not shown), the “hERG current change (%, negative = inhibition) at 1uM” value was -17.7%.

`Fc1ccc(CSc2ccc3nnc(-c4cccnc4)n3n2)cc1`: the “hERG current change (%, negative = inhibition) at 1uM” value is given as -31.8%.

On to `Cc1ccc(C)c(NC(=O)Cn2nc(-c3ccccc3)nc2-c2ccccc2)c1`, for which the “hERG current change (%, negative = inhibition) at 1uM” value came to 16.6%.

`CSc1ccc(CN2CCN(C(=O)COc3ccc(C)cc3)CC2)cc1.O=C(O)C(=O)O`: the “hERG current change (%, negative = inhibition) at 1uM” value was -19.3%.

With `Cc1cc(=O)c(C(=O)O)nn1-c1cccc(C(F)(F)F)c1`, the “hERG current change (%, negative = inhibition) at 1uM” value is -78.9%.

`CCc1ccc(NC(=O)CSCc2nc(N)nc(Nc3ccccc3CC)n2)cc1`: the “hERG current change (%, negative = inhibition) at 1uM” value is listed as 10.9%.

As for `COc1ccc(C2OC(=O)CC2C(=O)N2CCN(c3cc(Cl)ccc3C)CC2)cc1OC` (stereo not shown), the “hERG current change (%, negative = inhibition) at 1uM” value worked out at 7.68%.

On to `Cc1ccc(Nc2nc(N)nc(CSc3nc(C)cc(C)n3)n2)cc1`, for which the “hERG current change (%, negative = inhibition) at 1uM” value is recorded as 8.5%.

With `Br.O=C(CN1CCCCC1CO)c1ccc(OC(F)F)cc1` (stereo not shown), the “hERG current change (%, negative = inhibition) at 1uM” value is recorded as -21.3%.

Turning to `CCc1cc(CNC(=O)c2ccc(OC3CCN(CCc4ccccc4)CC3)cc2)on1`, the “hERG current change (%, negative = inhibition) at 1uM” value is -54.4%.

Take `CCN1C(=O)N(CC)C2NC(=S)NC21` (stereo not shown): the “hERG current change (%, negative = inhibition) at 1uM” value worked out at 7.44%.
